Unmarked numbers belong to inactive results.

Chain of UniProt Q15149 (Q15149 whole entry): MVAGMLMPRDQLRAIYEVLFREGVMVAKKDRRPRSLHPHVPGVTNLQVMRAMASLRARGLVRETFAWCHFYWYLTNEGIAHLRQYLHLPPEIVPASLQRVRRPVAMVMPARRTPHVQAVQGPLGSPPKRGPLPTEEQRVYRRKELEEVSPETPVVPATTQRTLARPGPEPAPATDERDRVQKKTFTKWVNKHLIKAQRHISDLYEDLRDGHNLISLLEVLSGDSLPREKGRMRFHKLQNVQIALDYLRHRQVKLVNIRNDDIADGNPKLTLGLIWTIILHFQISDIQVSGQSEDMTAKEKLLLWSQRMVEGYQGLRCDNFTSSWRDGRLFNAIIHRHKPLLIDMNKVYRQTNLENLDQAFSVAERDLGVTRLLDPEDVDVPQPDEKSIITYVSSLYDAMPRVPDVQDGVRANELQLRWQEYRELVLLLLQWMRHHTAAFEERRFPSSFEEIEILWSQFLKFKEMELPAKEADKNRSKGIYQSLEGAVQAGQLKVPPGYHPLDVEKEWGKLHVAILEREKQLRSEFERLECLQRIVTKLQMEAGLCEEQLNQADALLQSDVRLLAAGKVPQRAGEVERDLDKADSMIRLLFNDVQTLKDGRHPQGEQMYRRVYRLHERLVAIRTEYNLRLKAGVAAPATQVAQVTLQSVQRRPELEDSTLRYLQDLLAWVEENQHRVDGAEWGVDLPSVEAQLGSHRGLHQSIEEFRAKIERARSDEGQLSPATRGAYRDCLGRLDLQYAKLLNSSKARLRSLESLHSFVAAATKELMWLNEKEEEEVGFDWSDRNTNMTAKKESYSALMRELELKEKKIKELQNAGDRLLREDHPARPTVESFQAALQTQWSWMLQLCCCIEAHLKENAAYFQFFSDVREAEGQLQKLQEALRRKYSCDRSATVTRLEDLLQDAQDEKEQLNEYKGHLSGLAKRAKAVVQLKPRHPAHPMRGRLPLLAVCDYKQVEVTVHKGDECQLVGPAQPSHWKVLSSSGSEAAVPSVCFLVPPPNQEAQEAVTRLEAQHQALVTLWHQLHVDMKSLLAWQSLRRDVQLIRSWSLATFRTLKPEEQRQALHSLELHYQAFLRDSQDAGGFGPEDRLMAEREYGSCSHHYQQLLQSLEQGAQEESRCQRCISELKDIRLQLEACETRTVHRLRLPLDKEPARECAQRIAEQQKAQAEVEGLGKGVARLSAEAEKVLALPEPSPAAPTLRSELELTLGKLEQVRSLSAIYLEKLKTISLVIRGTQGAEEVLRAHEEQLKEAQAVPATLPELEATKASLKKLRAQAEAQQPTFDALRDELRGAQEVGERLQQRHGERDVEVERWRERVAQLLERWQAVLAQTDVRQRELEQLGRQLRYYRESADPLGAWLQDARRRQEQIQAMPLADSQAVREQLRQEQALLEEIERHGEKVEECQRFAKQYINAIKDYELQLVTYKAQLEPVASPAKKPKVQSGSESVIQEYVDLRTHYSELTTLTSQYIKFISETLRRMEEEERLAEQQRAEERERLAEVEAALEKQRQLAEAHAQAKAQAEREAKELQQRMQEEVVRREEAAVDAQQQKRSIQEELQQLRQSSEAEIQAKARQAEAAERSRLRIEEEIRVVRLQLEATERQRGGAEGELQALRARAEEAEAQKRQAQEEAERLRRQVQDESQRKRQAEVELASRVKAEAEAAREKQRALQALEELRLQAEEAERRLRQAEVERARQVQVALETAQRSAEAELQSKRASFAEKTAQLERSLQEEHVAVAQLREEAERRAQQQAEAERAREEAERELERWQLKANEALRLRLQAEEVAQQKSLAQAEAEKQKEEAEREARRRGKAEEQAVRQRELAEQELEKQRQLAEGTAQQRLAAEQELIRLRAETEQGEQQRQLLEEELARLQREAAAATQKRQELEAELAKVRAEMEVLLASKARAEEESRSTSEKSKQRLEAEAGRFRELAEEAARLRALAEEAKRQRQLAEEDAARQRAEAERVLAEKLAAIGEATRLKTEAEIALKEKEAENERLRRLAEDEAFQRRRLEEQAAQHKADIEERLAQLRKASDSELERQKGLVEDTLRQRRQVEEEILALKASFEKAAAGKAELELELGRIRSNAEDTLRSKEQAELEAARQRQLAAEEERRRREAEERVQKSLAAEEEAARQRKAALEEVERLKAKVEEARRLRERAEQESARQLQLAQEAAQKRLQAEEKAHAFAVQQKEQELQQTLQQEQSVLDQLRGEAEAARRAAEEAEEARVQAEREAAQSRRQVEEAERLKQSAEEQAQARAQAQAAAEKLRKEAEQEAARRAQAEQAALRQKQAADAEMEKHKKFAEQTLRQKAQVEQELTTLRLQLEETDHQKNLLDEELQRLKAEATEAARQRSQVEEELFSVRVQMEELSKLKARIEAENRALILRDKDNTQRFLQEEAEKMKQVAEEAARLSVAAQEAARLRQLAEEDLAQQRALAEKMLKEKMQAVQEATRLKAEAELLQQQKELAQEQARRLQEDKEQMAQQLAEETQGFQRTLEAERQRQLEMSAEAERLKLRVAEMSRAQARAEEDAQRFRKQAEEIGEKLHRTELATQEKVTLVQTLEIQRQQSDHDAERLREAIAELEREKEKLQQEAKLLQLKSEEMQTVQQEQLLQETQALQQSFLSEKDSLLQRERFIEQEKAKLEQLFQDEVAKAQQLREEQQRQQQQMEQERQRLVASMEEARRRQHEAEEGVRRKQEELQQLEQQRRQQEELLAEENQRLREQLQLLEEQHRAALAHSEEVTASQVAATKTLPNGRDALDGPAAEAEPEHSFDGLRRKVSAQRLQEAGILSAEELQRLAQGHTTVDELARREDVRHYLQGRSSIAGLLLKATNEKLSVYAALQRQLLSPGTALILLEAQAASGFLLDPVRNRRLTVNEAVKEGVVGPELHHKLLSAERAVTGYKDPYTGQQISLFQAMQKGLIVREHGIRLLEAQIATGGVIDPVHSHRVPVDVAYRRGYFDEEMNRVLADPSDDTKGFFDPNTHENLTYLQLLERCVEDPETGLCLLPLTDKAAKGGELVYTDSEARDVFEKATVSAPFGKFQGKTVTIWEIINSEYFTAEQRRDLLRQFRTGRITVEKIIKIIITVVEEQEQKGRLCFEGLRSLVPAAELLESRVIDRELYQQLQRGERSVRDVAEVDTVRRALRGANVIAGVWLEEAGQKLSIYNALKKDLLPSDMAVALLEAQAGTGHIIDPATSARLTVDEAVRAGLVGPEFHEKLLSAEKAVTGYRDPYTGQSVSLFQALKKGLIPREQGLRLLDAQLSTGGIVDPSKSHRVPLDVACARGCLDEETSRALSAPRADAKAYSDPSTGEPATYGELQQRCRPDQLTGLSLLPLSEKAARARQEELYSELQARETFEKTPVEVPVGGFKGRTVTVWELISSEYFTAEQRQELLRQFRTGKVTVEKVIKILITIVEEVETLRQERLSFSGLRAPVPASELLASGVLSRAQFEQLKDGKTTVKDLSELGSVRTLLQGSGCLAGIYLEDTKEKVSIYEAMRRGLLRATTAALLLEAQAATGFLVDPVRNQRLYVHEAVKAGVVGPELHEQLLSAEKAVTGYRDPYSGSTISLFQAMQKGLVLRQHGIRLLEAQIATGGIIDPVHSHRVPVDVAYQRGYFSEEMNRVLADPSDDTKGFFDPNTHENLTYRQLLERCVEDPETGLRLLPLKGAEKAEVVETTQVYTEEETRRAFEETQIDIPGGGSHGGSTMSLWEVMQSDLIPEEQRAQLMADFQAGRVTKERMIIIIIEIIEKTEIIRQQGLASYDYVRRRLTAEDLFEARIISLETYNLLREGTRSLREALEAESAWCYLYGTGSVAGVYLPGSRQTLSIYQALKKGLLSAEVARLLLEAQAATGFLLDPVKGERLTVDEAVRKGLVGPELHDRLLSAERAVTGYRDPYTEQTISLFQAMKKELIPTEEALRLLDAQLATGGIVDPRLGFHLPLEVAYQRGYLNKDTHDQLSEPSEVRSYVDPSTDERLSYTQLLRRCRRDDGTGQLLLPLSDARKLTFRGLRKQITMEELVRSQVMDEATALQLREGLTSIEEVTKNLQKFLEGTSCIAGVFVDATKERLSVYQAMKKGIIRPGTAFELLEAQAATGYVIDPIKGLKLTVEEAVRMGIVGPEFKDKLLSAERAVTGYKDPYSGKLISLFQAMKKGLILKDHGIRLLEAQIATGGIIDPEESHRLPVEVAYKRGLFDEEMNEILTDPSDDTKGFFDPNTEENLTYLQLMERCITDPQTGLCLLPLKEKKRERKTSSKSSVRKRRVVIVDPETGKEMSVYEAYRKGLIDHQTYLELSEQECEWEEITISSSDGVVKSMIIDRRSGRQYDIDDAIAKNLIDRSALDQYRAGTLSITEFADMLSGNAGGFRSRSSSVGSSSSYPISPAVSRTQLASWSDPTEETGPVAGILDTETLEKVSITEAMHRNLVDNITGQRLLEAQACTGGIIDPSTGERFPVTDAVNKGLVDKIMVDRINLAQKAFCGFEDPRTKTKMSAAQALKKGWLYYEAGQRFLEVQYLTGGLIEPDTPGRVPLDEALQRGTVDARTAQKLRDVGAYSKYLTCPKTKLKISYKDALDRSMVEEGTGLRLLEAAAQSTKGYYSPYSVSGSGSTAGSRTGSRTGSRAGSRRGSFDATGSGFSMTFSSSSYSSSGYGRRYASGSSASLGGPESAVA
Chain of UniProt Q10589 (Q10589 whole entry): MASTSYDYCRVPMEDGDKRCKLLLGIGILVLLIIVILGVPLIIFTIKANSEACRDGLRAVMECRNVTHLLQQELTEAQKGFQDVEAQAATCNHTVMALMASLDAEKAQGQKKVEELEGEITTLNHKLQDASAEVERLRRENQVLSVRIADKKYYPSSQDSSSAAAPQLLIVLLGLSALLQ
Chain of UniProt Q16629 (Q16629 whole entry): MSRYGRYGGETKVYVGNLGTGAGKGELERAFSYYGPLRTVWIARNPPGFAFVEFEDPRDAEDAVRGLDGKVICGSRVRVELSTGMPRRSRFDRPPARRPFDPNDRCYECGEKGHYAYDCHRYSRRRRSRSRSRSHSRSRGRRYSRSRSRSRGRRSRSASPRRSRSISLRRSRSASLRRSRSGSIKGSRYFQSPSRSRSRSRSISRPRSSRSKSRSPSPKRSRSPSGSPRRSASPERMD

Compound in this assay: C#CCNC(=O)CCSSCCC(=O)NCCc1ccc(C=O)c(C=O)c1
The assay is described as follows: lysine labeling ratio R10:1 (500 µM / 50 µM probe), SILAC-ABPP in living cells; higher = lower intrinsic lysine reactivity toward the probe, active = 2 or less. The conditions noted are these: HeLa; probe concentrations 500 vs 50 µM. Summed up:
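For each lysine, R is the median over forward and reverse replicates of the filtered median MS1 peptide ratio of high probe to low probe. The probe, an alkyne-tagged, disulfide-linked lysine probe, was given at 500 µM or 50 µM to living SILAC light and heavy HeLa cells in PBS at room temperature, with label swaps. Values are capped at 20.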
“PEBP1 (lysine site: K113) (UniProt P30086)”: the “lysine labeling ratio R10:1” value is 2.7. The value for “CYB5R3 (lysine site: K164) (UniProt P00387)” was 1.79 (active); that for “MYH9 (lysine site: K1673) (UniProt P35579)” was 5.57.

“TFPI (lysine site: K101) (UniProt P10646)”: the “lysine labeling ratio R10:1” value is 7.9. The same measure for “FRAS1 (lysine site: K211) (UniProt Q86XX4)”: 1.36 (active); for UniProt Q16363 (lysine site: K1330): 2.83. The same measure for UniProt Q15149 (lysine site: K2339): 4.2; for “ROBO1 (lysine site: K316) (UniProt Q9Y6N7)”: 6.23. For “ALDOA (lysine site: K42) (UniProt P04075)”, the “lysine labeling ratio R10:1” value is 3. Take UniProt Q15149 (lysine site: K1659): the “lysine labeling ratio R10:1” value is 6.06.

As for “STOM (lysine site: K198) (UniProt P27105)”, the “lysine labeling ratio R10:1” value was 5.83. The same measure for “BST2 (lysine site: K126) (UniProt Q10589)”: 4.11; for “HSP90B1 (lysine site: K97) (UniProt P14625)”: 5.42; for UniProt O15354 (lysine site: K405): 1.9 (active).

As for “ROR2 (lysine site: K285) (UniProt Q01974)”, the “lysine labeling ratio R10:1” value is 3.36. The same measure for “DYNC1H1 (lysine site: K2239) (UniProt Q14204)”: 6.84; for UniProt Q9NYQ6 (lysine site: K1830): 0.925 (active).

Consider “MET (lysine site: K189) (UniProt P08581)”, for which the “lysine labeling ratio R10:1” value is 3.58. With “LAMB1 (lysine site: K158) (UniProt P07942)”, the “lysine labeling ratio R10:1” value was 1.78 (active).

Take “FN1 (lysine site: K248) (UniProt P02751)”: the “lysine labeling ratio R10:1” value was 2.7. The same measure for “SPTAN1 (lysine site: K1274) (UniProt Q13813)”: 3.51. The value for “IARS (lysine site: K375) (UniProt P41252)” was 1.66 (active); that for “RPS19 (lysine site: K144) (UniProt P39019)” was 1.75 (active); that for “VAPA (lysine site: K211) (UniProt Q9P0L0)” was 4.3. Consider UniProt P62249 (lysine site: K4), for which the “lysine labeling ratio R10:1” value was 5.53. The same measure for “CCT3 (lysine site: K222) (UniProt P49368)”: 2.19; for “FLOT1 (lysine site: K246) (UniProt O75955)”: 2.54. The same measure for “TMED9 (lysine site: K71) (UniProt Q9BVK6)”: 5.82; for “FZD1 (lysine site: K384) (UniProt Q9UP38)”: 0.938 (active); for “RPL3 (lysine site: K155) (UniProt P39023)”: 0.69 (active). The value for “ITGA1 (lysine site: K292) (UniProt P56199)” was 2.63; that for UniProt P21589 (lysine site: K536) was 1.24 (active); that for “LAMP1 (lysine site: K137) (UniProt P11279)” was 2.74. “CEP250 (lysine site: K1048) (UniProt Q9BV73)”: the “lysine labeling ratio R10:1” value is 7.19.

As to “RARS (lysine site: K557) (UniProt P54136)”, the “lysine labeling ratio R10:1” value is 1.64 (active). The value for “FASN (lysine site: K41) (UniProt P49327)” was 0.712 (active); that for UniProt Q16629 (lysine site: K70) was 1.67 (active). The value for UniProt P16144 (lysine site: K46) was 10.1.

For “IGF2R (lysine site: K1776) (UniProt P11717)”, the “lysine labeling ratio R10:1” value is 2.48. In the case of “ITGB1 (lysine site: K73) (UniProt P05556)”, the “lysine labeling ratio R10:1” value is 2.27.

The values are drawn from the supplement of paper PMC11001985.
